Our source for the inhibition values is PubChem BioAssay AID687 (PCMD, 2007).

The whole screen tested about 33,000 compounds, of which about 95 (0.3%) were called active. This is one part of a sample in which actives are shown more often than they occur. Unmarked numbers belong to inactive results.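 How the source made its calls: active means inhibition above 40% in the primary screen; inactive means the rest.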

The test deals with Coagulation factor XI (Homo sapiens) (UniProt P03951). Kind of test: human FXIa protease inhibitors, primary screen, biochemical, single compound per well (AID 687).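 Further: 0% = enzyme without compound and 100% = blank wells lacking enzyme.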 The conditions noted are these: purified human FXIa, fluorogenic AMC substrate cleavage; at 10 µM; stronger effect = higher value.
Chain of Coagulation factor XI (Homo sapiens) (P03951 19-387 limits assumed): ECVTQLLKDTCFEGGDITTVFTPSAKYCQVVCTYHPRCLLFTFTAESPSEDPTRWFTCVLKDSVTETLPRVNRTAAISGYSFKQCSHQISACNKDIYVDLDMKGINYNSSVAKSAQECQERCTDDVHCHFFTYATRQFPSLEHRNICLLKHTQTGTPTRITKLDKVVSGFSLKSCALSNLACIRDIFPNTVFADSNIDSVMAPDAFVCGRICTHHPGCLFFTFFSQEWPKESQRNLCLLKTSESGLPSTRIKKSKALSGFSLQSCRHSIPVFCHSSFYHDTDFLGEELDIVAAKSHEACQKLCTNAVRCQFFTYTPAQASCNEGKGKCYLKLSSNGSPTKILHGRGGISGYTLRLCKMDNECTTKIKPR
Chain of Coagulation factor XI (Homo sapiens) (P03951 388-625 limits assumed): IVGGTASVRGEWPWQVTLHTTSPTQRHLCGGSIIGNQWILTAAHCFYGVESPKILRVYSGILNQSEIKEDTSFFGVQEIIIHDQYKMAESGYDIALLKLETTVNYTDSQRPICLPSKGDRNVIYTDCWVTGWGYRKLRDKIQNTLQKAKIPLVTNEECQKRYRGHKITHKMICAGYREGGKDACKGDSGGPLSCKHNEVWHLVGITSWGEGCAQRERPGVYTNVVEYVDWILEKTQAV
A word on the inhibition: it is the drop in the measured response relative to a control, in per cent. In the case of `Cc1ccc(C2(C(F)(F)F)N=C3Sc4cc(C)cc(C)c4N3C(=O)N2)cc1` (stereo not drawn), the inhibition is -3.09%. The value for `Cc1cc(C)n(C(=O)CCNC(=O)c2ccccc2Cl)n1` was -5.37%; that for `Nc1nc(SCc2ccccc2Cl)n[nH]1` was -1.35%.

Regarding `C=CCC(NCc1ccco1)c1ccc(OC)cc1` (stereo not drawn), the inhibition was 4.05%. In the case of `O=C(COc1ccc(Cl)cc1)Nc1ccccc1CO`, the inhibition is 2.06%. As for `CCCOc1ccc(C2NC(=O)NC(c3ccccc3)=C2C(C)=O)cc1OCC` (stereo not drawn), the inhibition is -6.35%.

As for `O=C(c1ccco1)N1CCN(C(=O)C2CCCN(S(=O)(=O)c3cccc4nsnc34)C2)CC1` (stereo not drawn), the inhibition was -6.85%. The value for `O=C(O)CCN=C1CCc2ccccc2N1` was 5.95%. On to `c1ccc2[nH]c(NCCN3CCOCC3)nc2c1`, for which the inhibition is -1.88%.

Turning to `O=C1C=C(NCCNc2c(F)c(F)c(CO)c(F)c2F)CCC1`, the inhibition was -9.07%. In the case of `CCOc1ccc(NC(=O)CCS(=O)(=O)c2ccc3c(c2)CCCN3C(=O)CC)cc1` it was 19.3%; in that of `Cc1cc(C(F)(F)F)n2ncc(-c3ccccc3)c2n1`, -2.08%; in that of `CCCCN1C(=O)CC(N2CCOCC2)C1=O` (stereo not drawn), 4.69%.

For the compound `O=C(Cc1ccc(-n2c(=O)[nH]c3ccccc3c2=O)cc1)N1CCN(c2cccc(Cl)c2)CC1`, the inhibition is 3.03%. The value for `C=C(C)CNC(=S)/N=c1\scc(C)n1CC` was -6.03%. In the case of `CC1CN(S(=O)(=O)c2ccccc2)C(C)CN1S(=O)(=O)c1ccccc1` (stereo not drawn) it was 1.71%; in that of `CCN(CC)C(=O)CSc1nnc(C2CCCCC2)o1`, 5.02%; in that of `C=CCN(C(=O)Cn1ncc2c1-c1cc(C)ccc1OC2)c1ccccc1`, 7.94%.

As for `COn1c(=O)c(=O)n(OC)c2ccccc21`, the inhibition was 3.76%.

As for `CC1(C)Cc2c(sc3nc(SCC(=O)NCc4ccccc4)n(-c4ccccc4)c(=O)c23)CS1`, the inhibition was 1.32%.

As to `O=c1nc(N2CCOCC2)nc2n1CCO2`, the inhibition is 0.16%.

As for `CCOc1ccccc1NC(=O)Nc1cc(OC)ccc1OC`, the inhibition is -0.13%.

Turning to `Cc1[nH]n(-c2ccc(Cl)cc2)c(=O)c1/C=N/n1c(C)nc2ccccc2c1=O`, the inhibition was 4.91%.

On to `O=C(CCn1c(SCC(=O)c2ccccc2)nc2ccccc2c1=O)NCc1ccc(F)cc1`, for which the inhibition is -1.87%. In the case of `O=C(NCc1ccc2c(c1)OCO2)C12CC3CC(CC(C3)C1)C2` it was -3.87%; in that of `CCc1cccc(C)c1N(C(=O)Cn1c(CO)nc2ccccc21)C(C)COC` (stereo not drawn), 20.8%; in that of `CC(C)C(=O)NC(NC(=S)NC1CCS(=O)(=O)C1)C(Cl)(Cl)Cl` (stereo not drawn), 0.31%. The value for `CC(C)NC(=O)CSc1ccccc1C(=O)NCc1ccc2c(c1)OCO2` was 6.02%; that for `CCNC(=O)N1CCNC(=O)C1CC(=O)Nc1ccc(C(=O)OCC)cc1` (stereo not drawn) was -0.73%; that for `COc1ccc2oc(=O)c(C(=O)N3CCCc4ccccc43)cc2c1` was 2.52%. In the case of `N#Cc1c(N)nc2c3c(sc(=N)c2c1N)NC(=O)CC3c1ccccc1Cl` (stereo not drawn) it was 40.9% (active); in that of `O=C(CCN1c2ccccc2Sc2ccccc21)Nc1ccccc1`, -11.6%. As to `O=C(O)CSCc1ccc(C(=O)O)o1`, the inhibition was 0.52%. In the case of `CC1(C)N=C(c2ccccn2)C(C)(C)N1O` it was -1.83%. In the case of `O=c1[nH][nH]c(C(F)(F)F)c1C=NCc1ccccc1Cl` it was -12.4%; in that of `COCCn1c(C)cc(C2=NNC(=Nc3ccc(F)cc3)SC2)c1C`, -6.11%. On to `COc1ccccc1NC(=O)/C=C/C(N)=O`, for which the inhibition was 4.44%.

As to `CSc1nc(C)cc(SC(C(C)=O)C(=O)Nc2ccccc2)n1` (stereo not drawn), the inhibition was 0.47%.

As to `COc1cccc(OC)c1C(=O)Nc1ccc(N2CCCCC2)cc1`, the inhibition was 4.14%. As for `O=C(NC1CCCCC1)c1ccc(CNc2c(N3CCOCC3)c(=O)c2=O)cc1`, the inhibition was -0.69%. On to `CCOC(=O)c1cnc(SCC(=O)Nc2ccccc2C(=O)OC)nc1N`, for which the inhibition is -1.2%.

Consider `CCOC(=O)c1c(N)sc(C(C)=O)c1C`, for which the inhibition was 5.4%.

Turning to `CC(NC(=O)Nc1ccccc1)c1ccccc1` (stereo not drawn), the inhibition is -3.02%.

In the case of `CCOC(=O)CN(Cc1ccc(OC)c(OC)c1)S(=O)(=O)c1ccc(OC)cc1`, the inhibition was 6.28%. Take `CSc1ccccc1NC(=O)c1cc(C2CC2)on1`: the inhibition is 5.92%. Regarding `COc1ccc(O)c(C(=O)c2cnc3onc(C(C)C)c3c2)c1`, the inhibition is -2.11%. For `O=c1c2ccccc2nc2n1C1(CCCCC1)Cc1ccccc1-2`, the inhibition is -5.48%. Turning to `CCOc1cccc(NC(=O)Cn2nc(-c3ccc4c(c3)OCCO4)ccc2=O)c1`, the inhibition was -4.23%.

For `CCOC(=O)c1cc2ccccc2nc1C`, the inhibition was -0.46%. On to `COC(=O)c1ccc(Sc2ccc(F)cc2)c(N)c1`, for which the inhibition is 1.93%. On to `COc1ccc(CN2CCn3ncc(C(=O)Nc4ccc(Cl)cc4Cl)c3C2=O)cc1`, for which the inhibition was 8.32%. In the case of `O=C(CN1CCSCC1)N/N=C/c1ccc(F)cc1` it was -8.31%; in that of `CCCOc1cccc(C(=O)Nc2nnn(CCC)n2)c1`, -6.61%. The value for `COc1ccccc1Nc1nc(N)nc(CN(C)C2CCCCC2)n1` was -1.79%; that for `O=C(NCCOc1ccccc1)c1ccccc1` was -5.53%. Regarding `CCc1ccc(CNC(=O)C2CC(=O)N(CCc3ccc(C)cc3)C2)cc1` (stereo not drawn), the inhibition is 1.74%.

`Cc1ccc(S(=O)(=O)N2CCN(Cc3cccc(C)c3O)CC2)cc1`: the inhibition was -1.32%. In the case of `COc1ccc(-c2cn(-c3ccc(C)cc3)c(=O)n2CC(=O)Nc2ccc(OC)c(OC)c2)cc1` it was -1.74%; in that of `COc1ccc(-n2nc(C(=O)NCC(=O)Nc3cccc(C)n3)c3ccccc3c2=O)cc1`, -9.02%. The value for `CC(=O)Nc1cccc(Oc2cc(C#N)c(C#N)cc2N2CCOCC2)c1` was 2.12%; that for `O=C(Cc1c(F)cccc1Cl)N1CCN(C(=O)c2ccco2)CC1` was 2.75%; that for `Cc1cccc(N2CCN(C(=O)c3cnn4c(C(F)F)cc(-c5ccccc5)nc34)CC2)c1C` was 3.2%. The value for `O=[N+]([O-])c1ccc(Oc2ccc(F)cc2Br)c2ccncc12` was -2.08%.
